Inconclusive results are not listed. Entries that show only a call come without a potency. A number with no mark means an inactive call. Active and inactive are the calls of the source. Calls come from the whole dose curve; as a rule, active = well fitted cell-killing curve with a large enough effect in the repeat runs; inconclusive = weak or mixed curves, or effect the other way; inactive = flat fitted curve, though single readings scatter.
assay: qHTS RealTime-Glo MT Cell Viability Assay in HEK293 cells - 16 hour (AID 1224872); conditions: RealTime-Glo luminescence; series mostly up to 76.8 µM; note: top concentration of the series differs between compounds; nearly all actives have a fitted effect of over 50% in size
Text: National Center for Advancing Translational Sciences [NCATS]
NIH Chemical Genomics Center [NCGC]
U.S. Environmental Protection Agency [EPA]
National Institutes of Environmental Health Sciences [NIEHS]
National Toxicology Program [NTP]
U.S. Food and Drug Administration [FDA]
Measure of cell viability is critical in the cell-base assay. Analysis of cell viability is necessary for the characterization of cell responses to cytotoxic drugs and environmental stress. A RealTime-Glo MT Cell Viability Assay to monitor cell viability in real time of continues cell culture during 40 hours of compound treatment was used to screen Tox21 10K library compounds in Hek293 cells. The RealTime-Glo MT Cell Viability Assay is a nonlytic, homogeneous, bioluminescent method to measure cell viability in real time using a simple, plate-based method. The assay involves adding NanoLuc luciferase and a cell-permeant prosubstrate to cells in culture. Viable cells reduce the proprietary prosubstrate to generate a substrate for NanoLuc luciferase. This substrate diffuses from cells into the surrounding culture medium, where it is rapidly used by the NanoLuc Enzyme to produce a luminescent signal. The signal correlates with the number of viable cells, making the assay well suited for cytotoxicity studies.
Tox21 Assay Protocol Summary:
The mixture of Hek293 cell suspension and reagents were dispensed at 600cells/6 ul/well in 1536-well tissue culture treated black solid bottom plates using a Multidrop dispenser. After the assay plates were incubated at a 37 C/5% CO2 incubator for 5 hours, 23 nL of compounds dissolved in DMSO, positive and negative controls was transferred to the assay plate by a pintool work station. The plates were incubated at 37 C for 40 hours. The luminescence intensity were measured at 0h, 8h, 16h, 24h, 32h and 40h time points using ViewLux plate reader during compound treatment.

Row | Structure (SMILES) | Potency | activity change, negative = cytotoxicity
1 | CCCCCCn1c(=O)c2c(ncn2C)n(C)c1=O | inactive | 
2 | C=O | inactive | 
3 | CCOC(=O)c1ccccc1O | inactive | 
4 | C=Cc1ccccc1 | inactive | 
5 | CCOc1ccc(OCC)c(Cl)c1 | inactive | 
6 | CN1[C@@H]2CC[C@H]1CC(OC(=O)c1c[nH]c3ccccc13)C2 (stereo not given in full) | inactive | 
7 | CC1(C)O[C@@H]2C[C@H]3[C@@H]4CCC5=CC(=O)CC[C@]5(C)[C@@]4(F)[C@@H](O)C[C@]3(C)[C@]2(C(=O)CCl)O1 | inactive | 
8 | FC(F)(F)C(Cl)(Cl)Cl | inactive | 
9 | COc1nc(C)nc(NC(=O)NS(=O)(=O)c2ccccc2OCCCl)n1 | inactive | 
10 | CC(C)(CO)[C@@H](O)C(=O)NCCC(=O)O | inactive | 
11 | CO[Si](C)(C)OC | inactive | 
12 | CCC(=O)O[C@]1(C(=O)SCF)[C@H](C)C[C@H]2[C@@H]3C[C@H](F)C4=CC(=O)C=C[C@]4(C)[C@@]3(F)[C@@H](O)C[C@@]21C | inactive | 
13 | C[C@@H]1CN(c2c(F)c(N)c3c(=O)c(C(=O)O)cn(C4CC4)c3c2F)C[C@H](C)N1 |  | -1.59% [at 15.8 µM]
14 | CC(C)NC[C@@H](O)COc1cccc2ccccc12 | inactive | 
15 | C=CC1CO1 (stereo not given) | inactive | 
16 | CC/C=C\CCOC(=O)CCCCC | inactive | 
17 | CCCC1CCC(=O)O1 (stereo not given) | inactive | 
18 | C1CCOC1 | inactive | 
19 | CC(C)(C)C1CCCCC1=O (stereo not given) | inactive | 
20 | CC(C)CC(=O)OCc1ccccc1 | inactive | 

Row | Structure (SMILES) | Potency | activity change, negative = cytotoxicity
21 | CC(C)C1=CC2=CC[C@@H]3[C@](C)(CCC[C@@]3(C)C(=O)O)[C@H]2CC1 | inactive | 
22 | CCOc1ccc(NC(N)=O)cc1 | inactive | 
23 | FC(F)(F)c1ccccc1 | inactive | 
24 | CCCCCCCCCCCCOCCOS(=O)(=O)O | inactive | 
25 | NNS(=O)(=O)c1ccc(Oc2ccc(S(=O)(=O)NN)cc2)cc1 | inactive | 
26 | Cc1nc(N)nc(N)c1-c1ccc(Cl)c(Cl)c1 | inactive | 
27 | CC(C)C(=O)OCC(C)(C)C(O)C(C)C (stereo not given) | inactive | 
28 | Cc1onc(-c2ccccc2)c1C(=O)Cl | inactive | 
29 | C=CC(C)(O)CC/C=C(\C)CCC=C(C)C (stereo not given) | inactive | 
30 | CC1=C(O)C(=O)OC1C (stereo not given) | inactive | 
31 | CCCCN1C[C@H](O)[C@@H](O)[C@H](O)[C@H]1CO | inactive | 
32 | COC(=O)c1ccc2cc(C(=O)OC)ccc2c1 |  | -1.54% [at 15.8 µM]
33 | CCOC(=O)[C@H](CCc1ccccc1)N[C@@H](C)C(=O)N1Cc2cc(OC)c(OC)cc2C[C@H]1C(=O)O | inactive | 
34 | CC1=NN(c2cc(Cl)c(S(=O)(=O)O)cc2Cl)C(=O)C1N=Nc1ccc(S(=O)(=O)O)cc1 (stereo not given) | inactive | 
35 | CC(Oc1c(Cl)cccc1Cl)C1=NCCN1 (stereo not given) | inactive | 
36 | COc1ccccc1OCC(O)COC(N)=O (stereo not given) | inactive | 
37 | CN(CCCN1c2ccccc2CCc2ccccc21)CC(=O)c1ccc(Cl)cc1 | inactive | 
38 | OCCN1CCN(CCO)CC1 | inactive | 
39 | C[C@@H](N)C(=O)O | inactive | 
40 | O=C(O)[C@@H]1CSCN1 | inactive | 
